Several values for one entry are separate records, joined by “and”; a condition that tells them apart may be missing. Equal values may be shown once. This is part of a sample that, as a whole, favours compounds with a hit. Of some 83,000 tested, about 20% had one in any assay.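 For each line, cells grew in 96-well plates with the test compound present at a single concentration for 48 hours.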 Activity calls are given as the source filed them. How the source made its calls: active means growth percent below 10; inactive means the rest.
Legend:
Assay in all cases: NCI-60 one-dose screen, 48 h (100 = growth as untreated, 0 = no growth, -100 = all killed)
Details in all cases: 10 µM unless noted
[1] = test system: SK-MEL-2 melanoma
[2] = test system: SN12C renal
[3] = test system: UO-31 renal
[4] = test system: TK-10 renal
[5] = test system: ACHN renal
[6] = test system: CAKI-1 renal
[7] = test system: A498 renal
[8] = test system: HL-60(TB) leukemia
[9] = test system: CCRF-CEM leukemia
[10] = test system: MOLT-4 leukemia
[11] = test system: SR leukemia
[12] = test system: RPMI-8226 leukemia
[13] = test system: OVCAR-8 ovarian
[14] = test system: OVCAR-4 ovarian
[15] = test system: SK-OV-3 ovarian
[16] = test system: IGROV1 ovarian
[17] = test system: OVCAR-3 ovarian
[18] = test system: OVCAR-5 ovarian
[19] = test system: HS 578T breast

Measured: growth

COC(=O)CCP(CCC(=O)OC)c1ccccc1
inactive: [1] 110% | [2] 99.5% | [3] 91.4% | [4] 109% | [5] 108% | [6] 94.6% | [7] 123% | [8] 98.5% | [9] 109% | [10] 113% | [11] 106% | [12] 113% | [13] 105% | [14] 103% | [15] 101% | [16] 110% | [17] 107%

O=NN(c1ccccc1)c1ccccc1
inactive: [1] 105% | [2] 98.1% | [3] 96% | [4] 103% | [5] 118% | [6] 102% | [7] 101% | [9] 98.9% | [10] 114% | [11] 99.5% | [12] 107% | [13] 102% | [18] 107% | [15] 105% | [17] 102% | [19] 107%

CC(=O)c1cccc(S(=O)(=O)F)c1
inactive: [1] 91.9% | [2] 104% | [3] 83% | [4] 115% | [5] 99% | [6] 95.9% | [7] 95.8% | [8] 103% | [9] 97.9% | [10] 112% | [11] 76.1% | [12] 101% | [13] 106% | [18] 90.5% | [14] 114% | [15] 109% | [17] 117% | [19] 96.4%

CNC(=O)CCl
inactive: [1] 101% | [2] 96.9% | [3] 96.5% | [4] 99.9% | [5] 114% | [6] 94.9% | [7] 92.1% | [8] 119% | [9] 94% | [10] 118% | [11] 109% | [12] 106% | [13] 105% | [18] 107% | [14] 101% | [15] 102% | [16] 107% | [17] 113% | [19] 104%

CSc1cc(/C=C(\C)[C@@H]2C[C@@H]3O[C@]3(C)CCC[C@H](C)[C@H](O)[C@@H](C)C(=O)C(C)(C)[C@@H](O)CC(=O)O2)n(CCNC(=O)OC(C)(C)C)n1
inactive: [1] 75.6% | [2] 84% | [3] 55.5% | [4] 76.8% | [5] 77.8% | [6] 46.4% | [7] 56.6% | [9] 63.9% | [10] 42.7% | [11] 37.7% | [12] 29.7% | [13] 55.5% | [18] 59.8% | [14] 82.4% | [15] 79.9% | [16] 54.4% | [17] 28.8% | [19] 75.5%

CC1=C([Te]c2ccccc2)C(=O)c2ccccc2C1=O
active: [1] 9.62% | [2] 5.18% | [3] -33.4% | [4] -33% | [5] -86.6% | [6] -46.5% | [7] -66% | [9] -44.9% | [12] -32.9% | [13] -15.9% | [18] -72.3% | [14] -72.4% | [15] -37.8% | [16] -21.5% | [17] -77.5% | [19] -22.4%
inactive: [8] 12.7% | [10] 31.4% | [11] 21.4%

Cc1cc(N)ccc1N
inactive: [1] 104% | [2] 95.7% | [3] 88.7% | [4] 126% | [5] 97% | [6] 97.9% | [7] 79.2% | [9] 69.3% | [12] 77% | [13] 96.1% | [18] 96% | [14] 104% | [15] 99.9% | [16] 108% | [17] 102% | [19] 104%

CN(C)c1ccc(C=C2C(=O)NC(=O)NC2=O)cc1
inactive: [1] 105% | [2] 77.5% | [3] 92.9% | [4] 109% | [5] 89.3% | [6] 78.9% | [7] 58.2% | [8] 102% | [9] 115% | [10] 98.7% | [11] 107% | [12] 131% | [13] 98.5% | [18] 77.9% | [15] 109% | [17] 95.8% | [19] 91.7%

C[C@]12CC[C@H]3[C@@H](C[C@@H]4SC(Nc5ccccc5)=N[C@@]45C/C(=N/O)CC[C@]35C)[C@@H]1CCC2=O
inactive: [1] 69% | [2] 84.7% | [3] 91.5% | [4] 102% | [5] 60.4% | [6] 59.3% | [7] 96.3% | [8] 70.1% | [10] 20.2% | [13] 46.7% | [18] 99.7% | [14] 88% | [15] 105% | [16] 88.4% | [17] 42.9% | [19] 65.2%
active: [9] 8.6% | [11] 2.15% | [12] -1.41%

CC1(C)N=C(N)N=C(N)N1c1ccc(CCC(=O)Nc2ccc(S(=O)(=O)F)cc2)cc1
inactive: [1] 50.4% | [2] 33.4% | [3] 82.3% | [4] 24.3% | [5] 64.5% | [6] 28.8% | [7] 60.3% | [8] 18.8% | [9] 18.9% | [10] 26.1% | [11] 15.7% | [12] 34.4% | [13] 36.7% | [18] 34% | [14] 92.8% | [15] 67.8% | [17] 96.7%

O=[N+]([O-])c1cc(Br)c(O)c(Br)c1
inactive: [1] 108% | [2] 106% | [3] 87.5% | [4] 100% | [5] 118% | [6] 108% | [7] 70.1% | [8] 119% | [9] 100% | [10] 107% | [11] 102% | [12] 98.9% | [13] 99.1% | [18] 115% | [14] 122% | [15] 103% | [16] 111% | [19] 109%

O=C(CCCN1CCC2(CC1)C(=O)NCN2c1ccccc1)c1ccc(F)cc1
active: [18] -54.6%
inactive: [1] 106% and 78.5% | [2] 99.6% and 84.2% | [3] 77.1% and 66% | [4] 115% and 99.1% | [5] 20.3% | [6] 91.6% and 15.5% | [7] 50.3% and 30.6% | [8] 100% and 114% | [10] 58.5% and 33% | [11] 99.2% | [12] 103% and 74.8% | [13] 91.8% and 76.1% | [15] 102% and 111% | [16] 73.6% and 29% | [17] 105% and 107%

CCCCCCCCCCCCCCCC[N+](C)(C)Cc1ccccc1
active: [2] 5.04% and -76.7% | [4] 8.74% and -73.5% | [8] -28.8% and -47.8% | [9] -22% and -30.1% | [12] -42.2% and -50.1% | [14] 3.33% and -44.5% | [16] -71.5% and -87.3% | [17] 1.73% and -74%
25.2% (inactive) and -69% (active): [1]
24.7% (inactive) and -62.5% (active): [18]
inactive: [3] 54.3% and 51% | [5] 55.1% and 23.4% | [6] 84.4% and 50.6% | [7] 36.2% and 38.2% | [13] 10.5%
31.6% (inactive) and -7.74% (active): [15]

C[C@]12CC[C@H]3[C@@H](CC=C4c5nc(-c6ccc(Br)cc6)sc5CC[C@@]43C)[C@@H]1CC[C@@H]2O
inactive: [1] 101% | [2] 91.4% | [3] 95.6% | [4] 110% | [5] 93.4% | [6] 85.4% | [7] 107% | [8] 94.3% | [9] 96.1% | [11] 98.2% | [12] 54.6% | [13] 106% | [18] 90% | [15] 95.1% | [17] 103%

N[C@@H](CCC(=O)CCl)C(=O)O
inactive: [1] 87.6% [20 µM] | [2] 89% [20 µM] | [3] 91% [20 µM] | [4] 101% [20 µM] | [5] 97.9% [20 µM] | [6] 97% [20 µM] | [7] 110% [20 µM] | [9] 97.6% [20 µM] | [10] 99.9% [20 µM] | [12] 111% [20 µM] | [13] 108% [20 µM] | [18] 98% [20 µM] | [14] 112% [20 µM] | [15] 108% [20 µM] | [16] 99.5% [20 µM] | [17] 110% [20 µM] | [19] 109% [20 µM]

O=C/C=C/c1ccco1
inactive: [1] 108% | [2] 101% | [3] 88.9% | [4] 97.7% | [5] 109% | [6] 95.6% | [7] 96.9% | [8] 88.2% | [9] 100% | [10] 98.9% | [11] 99.4% | [12] 102% | [13] 100% | [18] 101% | [14] 105% | [15] 96.1% | [16] 106% | [17] 110% | [19] 107%

From PubChem BioAssay (NCI)
